The source of these data is ChEMBL document CHEMBL4513216, “Probing the Open Global Health Chemical Diversity Library for Multistage-Active Starting Points for Next-Generation Antimalarials” (ACS Infect Dis, 2020).

About 8,600 (12%) of roughly 69,000 compounds showed an effect of 50% or more. Only a selection was taken, and strong results are over-represented in it overall.

The test system of the assay is Plasmodium berghei. The assay can be described thus: Screen against P. berghei liver stage (PbLuc), transformed with Luciferase, at 10uM. It is filed as functional, HepG2. To be noted: tested at 10 uM.
Consider `Cc1occc1CNC(=O)C1(C)CCCN1C(=O)c1ccccc1` (stereo not drawn), for which the INHIBITION was 28.7%.
The figure for `CN1C(=O)C2(CCN(C(=O)c3ccccc3)CC2)c2cccc(F)c21` is 43.8%; for `O=C(CCc1ccsc1)N1CCCCC1Cn1cccn1` (stereo not drawn) it is -23.9%; for `CCCNC(=O)c1cc2c(s1)CCN2c1ncccn1` it is 4.98%.
As to `CCN(C)c1ncnc2c1CCN(C(=O)c1ccoc1C)CC2`, the INHIBITION was found to be -125%.
Under `Cc1cnc(C2(C)CCN(Cc3csc(C)n3)CC2)s1` stands 6.32%; under `Cc1cc(CN(C)Cc2cc3c(cc2OC(F)F)OCO3)on1`, -19.9%.
Turning to `COCC(=O)NCCC(=O)N1CCN(S(=O)(=O)c2ccc(Br)cc2)CC1`, the INHIBITION was 68.4%.
Under `Cc1cc(C)n(C2CCCN(C(=O)CCNc3ncccn3)C2)n1` (stereo not drawn) stands 41.5%; under `CCCn1cc(NC(=O)c2ccc(S(C)(=O)=O)cc2)ccc1=O`, -5.65%; under `Cc1ncsc1C(=O)Nc1cccc(OCC(F)F)n1`, 17.4%.
`CC1CN(c2ncccc2C(=O)Nc2cccc3c2CCCC3)CCN1` (stereo not drawn): the INHIBITION was -63.6%.
Under `CN(Cc1ccno1)C(=O)c1cccc(CC2CCNCC2)c1` stands 70.4%; under `Cc1cnn(CC(C)NCc2nc(-c3ccco3)no2)c1` (stereo not drawn), 53.5%; under `CNC(=O)[C@H]1C[C@@H]2CN(S(=O)(=O)c3cccc(F)c3)C[C@@H]2N1C`, -23.8%.
The figure for `CCn1cc(NC(=O)C2CCN(CC(=O)NC3CCCC3)CC2)cn1` is -10.6%; for `CCOC(=O)CNC(=O)c1cc(-c2ccccc2)nc2ncnn12` it is -5.22%; for `CCCN1CCCC2(CCN(Cc3cncn3C3CCCCC3)C2)C1=O` (stereo not drawn) it is -21.5%.
Under `Cc1noc(C)c1-c1nc(C2CCCN(CCC(N)=O)C2)ccc1CO` (stereo not drawn) stands -19%; under `Cc1cnc(-c2nc(C3CCCN(Cc4cccs4)C3)no2)cn1` (stereo not drawn), 14.975%.
`CCn1nc(C)c2nc(C(C)C)nc(NCC(C)O)c21` (stereo not drawn): the INHIBITION amounted to -3.11%.
Under `O=C(c1cnc(-c2cccnc2)nc1)N1CCC(c2ccncc2)CC1` stands 21.8%; under `Cc1cc(CNC(=O)N2CCN(c3ccc(Cl)cn3)CC2)c(C)o1`, 54.3%; under `CC(C)c1ccc(CNC(C)c2ccc(S(=O)(=O)N(C)C)cc2)cc1` (stereo not drawn), 52.3%.
On to `Cc1cc(CNc2cc(Cl)ccc2OCCS(C)(=O)=O)no1`, for which the INHIBITION worked out at 48.1%.
For the compound `O=C(C1=CCCC1)N1CC[C@]2(C[C@H](OCc3cccnc3)CO2)C1`, the INHIBITION is reported as 16.9%.
The figure for `CCc1nnc(CN(C)C[C@@H]2CCCN3CCCC[C@H]23)o1` is 5.46%.
Consider `COCC1c2c(cnn2CC2CCOCC2)CCN1Cc1ccoc1` (stereo not drawn), for which the INHIBITION is 14.4%.
Under `CC(C)(CN1CCC2(CCCNC2)C1)N1CCOCC1` (stereo not drawn) stands -41.8%.
Under `CC(=O)N1CCN(C(=O)c2[nH]nnc2Nc2ccccc2F)CC1` stands -1.45%; under `CCSC(C)C(=O)N1CCC(c2nn(C)c(=O)n2-c2ccccc2)CC1` (stereo not drawn), 63.7%.
`Cc1ccc(CN2CCC[C@@H]3CN(C(=O)c4ccco4)C[C@@H]32)o1`: the INHIBITION is reported as -2.35%.
As to `NC(=O)c1ccc(N2CCCCC2)c(NC(=O)c2ccc(F)cc2Cl)c1`, the INHIBITION came to 73.2%.
The figure for `Cc1cc(C(F)(F)F)c2c(=O)n(Cc3ccon3)n(C)c2n1` is 14.3%; for `Cc1ccc(CN2CCCC3(COCCN(Cc4c[nH]nn4)C3)C2)s1` (stereo not drawn) it is 65.6%; for `CCc1n[nH]c(C2CN(C(=O)c3cscn3)CCO2)n1` (stereo not drawn) it is -23.9%.
The figure for `N#CCCCn1cnc2c(F)cc(Br)cc2c1=O` is 46.4%; for `Cc1c(Cl)cccc1NC(=O)CCNc1ccc(C#N)cn1` it is -128%.
The figure for `CNc1ncc(C(=O)N2CCCC(CO)(CCCOC)C2)cn1` (stereo not drawn) is 31.3%; for `CS(=O)(=O)NCCCN1CCCC1c1ccccc1` (stereo not drawn) it is 9.25%; for `O=C(NCC1CC1)C1=NOC2(CCN(Cc3ccc(Cl)c(F)c3)C2)C1` (stereo not drawn) it is 38.5%.
On to `CCS(=O)(=O)N1CCCn2nnc(CNC(C)=O)c2C1`, for which the INHIBITION was found to be 52.1%.
Under `CCN(Cc1ccncc1)c1cc(C2CCNCC2)nc(C)n1` stands 14.6%; under `c1ccc(N2CCN(Cc3cnc(C4CCCCO4)nc3)CC2)nc1` (stereo not drawn), 51.7%; under `CS(=O)(=O)N[C@H]1CN(C(=O)c2cscn2)[C@@H]2CCCO[C@H]12`, 60.2%.
Under `CCNC(=O)C1(Cc2cc(-c3ccccc3)no2)CCCN(C(C)C)C1` (stereo not drawn) stands 4.41%; under `CCc1nnsc1C(=O)N1CCN(CC(O)CC)CC1` (stereo not drawn), 17.8%.
The figure for `CN1C[C@@H]2CN(Cc3ccsc3)CCC[C@]2(C(=O)O)C1` is -64.1%; for `Cc1n[nH]c(C)c1-c1cnc(C2CCN(S(C)(=O)=O)CC2)cn1` it is 11.1%.
`Cn1cnc2c1CCN(Cc1csc(Cc3ccccc3)n1)C2`: the INHIBITION is recorded as -3.7%.
The figure for `O=C(C1CN(CC2CCOCC2)CC12CCOCC2)N1CCCC1` (stereo not drawn) is 29.8%.
Under `COc1c(Br)c(C(=O)NC2CCCCC2)nn1C` stands -37.1%; under `O=C1CCN(C(=O)NCc2cccc(Oc3ccccc3)c2)CCN1`, 3.63%; under `Cc1nc(C)n(CC2CCCN2CC(=O)NCCc2cccs2)n1` (stereo not drawn), 43.6%.
The figure for `CCOc1ccc(-n2nc(C)c(CC(C)=O)c2C)cc1C(N)=O` is 52.8%.
With `O=C(c1ccno1)N1C[C@@H](F)[C@@H](OCc2nc3ccccc3o2)C1`, the INHIBITION was 56.3%.
`O=C(O)c1ccnc(-c2ccnc(N3CCC4(CCO4)CC3)n2)c1`: the INHIBITION is 40.2%.
Under `CNC(=O)[C@H]1C[C@@H]2CN(C(=O)c3ccoc3)C[C@@H]2N1S(C)(=O)=O` stands -15.2%; under `Cc1nnc2n1CCN(Cc1csc(-c3ncccn3)n1)C2`, 26.4%; under `Cc1ccc(-c2cccc(-c3ccn(CCN4CCCC4)n3)c2)nn1`, 46.8%.
Regarding `Cc1cnc(NC2CCc3c(ccc(=O)n3C)C2)nc1` (stereo not drawn), the INHIBITION was determined as -14.3%.
The figure for `Cc1cc(C(=O)N(C)CCCn2cccn2)nc(N)n1` is 64.1%; for `CCCN1CCCC2(CCN(Cc3cncn3C3CCCC3)C2)C1=O` (stereo not drawn) it is 21.2%; for `O=C1COc2cc(C(=O)NS(=O)(=O)c3ccc(F)c(F)c3)ccc2N1` it is 41.5%.
As to `Cc1nnc(NC(=O)NCc2ccnc(N(C)C)c2)s1`, the INHIBITION is given as -39.7%.
Under `Cc1ccccc1OCCn1cnc2oc(C)c(C(=O)O)c2c1=O` stands -16.3%; under `COc1ncc(CN2CCC3(CCNC(=O)CC3)CC2)cn1`, 39.5%; under `CCC(NC(=O)C1CCN(C(C)C)CC1)c1cn2cccnc2n1` (stereo not drawn), 57.5%.
